Shown are actives, neighbours in structure and some others; about 19% of the full set was active somewhere.
TDP1 cell CPT: qHTS for Inhibitors of human tyrosyl-DNA phosphodiesterase 1 (TDP1): qHTS in cells in presence of CPT | Potency, µM (highest dose often 46.2 µM), usual class: inhibitors | chicken DT40 Tdp1-/-;hTDP1 cells + 20 nM CPT, ATP luminescence, 48 h | AID 686979, 2013 | actives 12% (n = 420,000); also: nearly all actives have a fitted effect of over 55% in size
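Chicken DT40 Tdp1-/- cells stably complemented with human TDP1 were seeded at 400 cells/well in medium containing 20 nM camptothecin, exposed to pin-transferred compounds, and grown at 37 °C for at least 48 hr. Viability was read as ATP luminescence.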
HT1080NT lethal: qHTS for induction of synthetic lethality in tumor cells producing 2HG: qHTS for the HT-1080-NT fibrosarcoma cell line | HT-1080-NT fibrosarcoma viability, CellTiter-Glo ATP luminescence, 48 h | Potency, µM (top dose mostly 46.1 µM), most hits filed as cytotoxic | actives 1.6% (n = 360,000) | AID 686970, 2013;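 also: NT is the 2HG producing partner of a matched IDH1 knockdown line; nearly all actives have a fitted effect of over 55% in size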
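750 cells/well, RPMI + 5% FBS; 2 h settle, compound pin-transfer, 48 h at 37 degrees C. CellTiter-Glo 10 min RT, luminescence. Normalized to DMSO and media-only wells.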
IL1B secr inh: qHTS for Inhibitors of Inflammasome Signaling: IL-1-beta AlphaLISA Primary Screen; activity change, % at 57.5 µM; THP-1 LPS/ATP IL-1B secretion, AlphaLISA, 16 h; hits give low values; actives 4.7% (n = 360,000); AID 743279, 2014; in the data active = activity change below about -50%; inconclusive = mostly about -30% to -49%
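THP-1 cells pretreated 1 hr with compounds (up to 57.5 uM final), then stimulated with LPS (250 ng/mL final) plus ATP (1.25 mM final); secreted IL-1B measured by AlphaLISA after 16 hr, decreased signal indicating inhibition.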
HT1080 IDH1KD tx: qHTS for induction of synthetic lethality in tumor cells producing 2HG: qHTS for the HT-1080-IDH1KD cell line | AID 686971, 2013 | HT-1080 IDH1 knockdown viability, ATP luminescence, 48 h | actives 2% (n = 360,000) | Potency, µM (highest dose often 46.1 µM), most hits filed as cytotoxic
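Viability of IDH1-knockdown HT-1080 fibrosarcoma cells was assessed by CellTiter-Glo after 48 h at 37 °C with titrated compound; concentration-effect curves were classified by fit quality and response size.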
DT40 TDP1 no CPT: qHTS for Inhibitors of human tyrosyl-DNA phosphodiesterase 1 (TDP1): qHTS in cells in absence of CPT. DT40 Tdp1-/- hTDP1 cells, no CPT, ATP luminescence, 48 h. Potency, µM (highest dose often 46.2 µM), hits mostly inhibitors. actives 15% (n = 420,000); also: nearly all actives have a fitted effect of over 55% in size
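DT40 Tdp1-/-;hTDP1 cells, no CPT (DMSO vehicle only), 400 cells/well; compounds pin-transferred; ≥48 hr, 37 °C; CellTiter-Glo 30 min RT dark, luminescence read.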
A number is an active result; 0 = inactive; ? = inconclusive; - = not tested or not shown; [ ] = another dose, or the depositor's remark. Unless noted, calls follow the shape of the dose curve; as a rule, active = well fitted curve in the direction sought with a large enough effect; inconclusive = small, poorly fitted or top-dose-only effect, or another doubt; inactive = no such curve, though single readings can be large; an effect the other way counts as inactive or inconclusive.

SMILES | TDP1 cell CPT | HT1080NT lethal | IL1B secr inh | HT1080 IDH1KD tx | DT40 TDP1 no CPT
COc1ccc(-c2nnc(CSc3nc4ccccc4c(=O)n3C)o2)cc1OC | 14.6µM | 0 | 0 | 0 | 20.6µM
CCc1c(C)nc2c(Br)cccc2c1SCCC#N | ? | 0 | 0 | 0 | ?
COC(=O)c1ccccc1NC(=O)c1ccc2c(c1)CCN2S(C)(=O)=O | ? | - | - | - | 0
CCCOc1ccc(F)cc1-c1cc(C(=O)NCc2cccs2)[nH]n1 | 23µM | 0 | ? | 0 | 7.3µM
O=C(Nc1c2c(nn1-c1ccc(Cl)cc1)CS(=O)(=O)C2)c1ccc(Br)cc1 | 23µM | - | - | - | 16µM
Cc1c(C(=O)O)c(O)cc2c1C(=O)c1c(O)c([C@H]3O[C@H](CO)[C@@H](O)[C@H](O)[C@H]3O)c(O)c(O)c1C2=O | 8.9µM | - | - | - | ?
O=C(N/N=C/c1ccc([N+](=O)[O-])o1)c1ccc(O)cc1 | 2.9µM | 5.8µM | 0 | 6.5µM | 2.9µM
CCC1(c2ccccc2)NC(=O)N(CC(=O)Nc2cc(S(=O)(=O)N3CCCCC3)ccc2OC(C)C)C1=O (centres undefined) | 23µM | 0 | ? | 0 | ?
COc1ccc(Nc2nc(NCC3CCCO3)nc(N)c2[N+](=O)[O-])cc1 (centres undefined) | ? | 0 | 0 | 0 | ?
O=C(Nc1cccnc1)C1Cc2c(-c3cccc(F)c3)ccnc2O1 (centres undefined) | ? | 0 | 0 | 0 | ?
COc1ccc(C(=O)/C=C2\NCCc3cc(OC)c(OC)cc32)cc1OC | 16.4µM | 0 | ? | ? | 16.4µM
C=C1N(C)c2cc([N+](=O)[O-])c(N)cc2C1(C)C | 0 | ? | -53 | 0 | 0
OCCNc1nc(N2CCCCC2)nc2ccccc12 | 0 | 0 | 0 | 0 | 0
CCC[C@@H](CN1CCC[C@H]1CN1C(N)=NC[C@@H]1Cc1ccccc1)N1C[C@@H](Cc2ccccc2)N(CCc2ccc(Cl)c(Cl)c2)C1=N | ? | 0 | -53 | 0 | ?
COc1cc(S(=O)(=O)N2CCCN(C)CC2)ccc1NC(C)=O | 0 | 0 | 0 | 0 | 0
CC1CCN(C(=O)CCCl)c2ccccc21 (centres undefined) | 0 | 0 | 0 | 0 | 0
COc1cc(NC(=O)[C@H]2CCCN2S(=O)(=O)c2cccc3cccnc23)cc(OC)c1OC | 15µM | 0 | 0 | 0 | ?
CC(NC(=O)Cn1ccc2cc(S(=O)(=O)N3CCCCCC3)ccc21)c1ccccc1 (centres undefined) | ? | - | - | - | 18µM
O=C(Nc1ncccn1)c1cccc(F)c1 | 0 | 0 | 0 | 0 | 0
Cc1ccc(S(=O)(=O)N(C)c2ccc(OCC(=O)OCc3cccc(Br)c3)cc2)cc1 | ? | 0 | 0 | 0 | 0
Fc1cccc(Cc2c(-c3ccco3)nc3c(Cl)cc(C(F)(F)F)cn23)c1 | ? | ? | 0 | ? | ?
COc1cccc(CNC(=O)CN2CCC(c3nc4ccc(C)cc4[nH]3)CC2)c1 | ? | 0 | -61 | 0 | ?
COc1cc(/C=c2\s/c(=C(/C#N)C(=O)N3CCCC3)n(-c3ccccc3)c2=O)ccc1O | ? | 0 | 0 | 0 | 9.2µM
CC1(c2ccccc2)NC(=O)N(CC(=O)Nc2ccc(C(N)=O)cc2)C1=O (centres undefined) | 0 | 0 | 0 | 0 | 0
COc1ccc(CCC(=O)OCC(=O)Nc2sccc2C#N)cc1 | 0 | 0 | 0 | 0 | 0
SMILES | TDP1 cell CPT | HT1080NT lethal | IL1B secr inh | HT1080 IDH1KD tx | DT40 TDP1 no CPT
CCc1noc(N)c1C(=O)Nc1ccc(Cl)cc1 | 0 | 0 | 0 | 0 | 0
Cc1nn(-c2ccccc2)c(C)c1NC(=O)COc1ccc(F)cc1Cl | 23µM | 0 | 0 | 0 | 21µM
COc1cnc(-c2ccccn2)nc1Oc1ccccc1 | 0.46µM | 0 | 0 | 0 | 0.46µM
CC12CCC(C(=O)Nc3ccc(SC(F)F)cc3)(CC1=O)C2(C)C (centres undefined) | ? | ? | -81 | 0[9.24 µM] | 0
O=C(CSc1ccc2ccccc2c1)Nc1nc2ccccc2[nH]1 | 0 | 0 | 0 | 0 | ?
c1ccc(CNc2nc(N3CCN(Cc4ccccc4)CC3)nc3ccccc23)cc1 | ? | ? | - | 20.6µM | 16.4µM
CCOc1ccccc1CNC(=O)Cn1ccc2cc(S(=O)(=O)N3CCC(C)CC3)ccc21 | ? | 0 | 0 | 0 | 21µM
COc1ccc(S(=O)(=O)N(CCc2ccccc2)CC(=O)NCc2ccccc2)cc1OC | 16.4µM | - | - | - | ?
CCOC(=O)N/N=C1\CCS(=O)(=O)c2ccc(Cl)cc21 | 0 | 0 | 0 | 0 | ?
Cc1c(C(=O)OCCOC(C)C)[nH]c2c1C(=O)CC(c1ccco1)C2 (centres undefined) | 0.023µM | 0.41µM | 0 | 0.33µM | 0.0052µM
CCOCc1c(C(=O)OCC(=O)/C(C#N)=C(\C)N)oc2ccccc12 | 0 | 0 | 0 | 0 | 0
COc1ccc(SN=C2C(C)=CC(=O)C=C2C)cc1 | ? | 0 | ? | 0 | 9.2µM
CCCCNC(=O)[C@H]1N2C(=O)c3c(ccc(OC)c3OC)C2SC1(C)C (some centres undefined) | 0 | 0 | 0 | 0 | 0
O=C(NC1CCCCC1)C(c1ccc2ncccc2c1)N(Cc1ccc2c(c1)OCO2)C(=O)c1ccc2c(c1)OCCO2 (centres undefined) | ? | 0 | 0 | 0 | 26µM
CC(C)(C(=O)N1CCC1(C)C(=O)NC1Cc2ccccc2C1)c1ccccc1 (centres undefined) | 16µM | 0 | 0 | 0 | 21µM
NC(=O)c1c(NC(=O)c2c(F)cccc2F)sc2c1CCN(Cc1ccccc1)C2 | ? | 0 | 0 | 0 | 16.4µM
CNC(=S)NC1CC2CCC(C1)N2Cc1ccccc1 (centres undefined) | 0 | 0 | 0 | 0 | 0
NNc1nc2sc3c(c2c(=O)n1-c1ccccc1)CCCC3 | 18.4µM | 0 | 0 | 0 | ?
CN(C)CCNc1ccc2nnn3c4ccc(O)cc4c(=O)c1c23 | 0.18µM | 23µM | -53 | 21µM | 0.18µM
Cc1ccc(S(=O)(=O)N2CCN(c3nc(-c4cncn4C)nc4ccccc34)CC2)cc1 | 20µM | ? | - | ? | ?
O=C(NNc1cccc(Cl)n1)c1ccccc1CC[N+](=O)[O-] | 10.3µM | 0 | 0 | 0 | ?
CCOc1ccccc1NC(=O)CSc1ccc(-c2sc(C)nc2C)nn1 | 21µM | 0 | 0 | 0 | 16µM

Bioassay records (PubChem)
